TDP1 inh: qHTS Assay for Inhibitors of Tyrosyl-DNA Phosphodiesterase (TDP1); Tyrosyl-DNA phosphodiesterase 1 (Homo sapiens), Q9NUW8; recombinant TDP1, AlphaScreen DNA substrate cleavage; Potency, µM (doses to about 130 µM), for the others: top-dose activity change, negative = inhibition, most hits filed as inhibitors; 350,000 tested, 0.28% active; AID 485290, 2010; also: nearly all actives have a fitted effect of over 40% in size
Target sequence (Q9NUW8 whole entry, looked up): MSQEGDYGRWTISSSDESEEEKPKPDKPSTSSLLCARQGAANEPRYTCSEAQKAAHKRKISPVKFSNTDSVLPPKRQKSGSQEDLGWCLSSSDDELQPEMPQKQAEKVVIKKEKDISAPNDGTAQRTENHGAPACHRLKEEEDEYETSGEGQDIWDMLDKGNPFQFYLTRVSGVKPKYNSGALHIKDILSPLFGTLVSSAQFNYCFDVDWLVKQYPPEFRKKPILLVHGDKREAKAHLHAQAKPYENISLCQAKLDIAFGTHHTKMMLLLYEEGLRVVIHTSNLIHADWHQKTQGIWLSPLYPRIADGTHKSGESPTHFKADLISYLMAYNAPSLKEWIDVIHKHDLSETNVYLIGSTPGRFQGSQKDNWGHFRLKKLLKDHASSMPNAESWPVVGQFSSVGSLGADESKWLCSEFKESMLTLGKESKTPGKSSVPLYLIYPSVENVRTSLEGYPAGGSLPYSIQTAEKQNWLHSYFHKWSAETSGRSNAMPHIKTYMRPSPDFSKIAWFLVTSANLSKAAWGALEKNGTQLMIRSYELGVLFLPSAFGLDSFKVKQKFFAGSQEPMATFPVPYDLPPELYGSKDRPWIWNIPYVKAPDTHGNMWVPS
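AlphaScreen read-out: signal falls as enzyme removes the 3' tyrosine-FITC from a 5'-biotinylated DNA oligo (15 nM, 5 min, RT). Enzyme was E. coli-made recombinant Tdp1 at 1 nM, exposed to compound for 15 min beforehand; beads 10 ug/ml, 10 min.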
RORg inh: qHTS for inhibitors of ROR gamma transcriptional activity; AID 2551, 2010; 310,000 tested, 5.4% active; Drosophila S2 Gal4-RORgamma UAS-luciferase reporter, 20 h; Potency, µM (top dose mostly 53.6 µM), inactives show top-dose activity change, negative = inhibition, hits mostly inhibitors; also: nearly all actives have a fitted effect of over 60% in size
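Luminescence from a UAS-regulated Photinus luciferase reporter in stably transfected Drosophila Schneider cells is measured; decreased signal marks ROR gamma inhibition. Fusion expression is induced by 700 uM copper sulfate for 20 hr.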
VP16 counter: VP16 counterscreen qHTS for inhibitors of ROR gamma transcriptional activity; Drosophila S2 Gal4-VP16 UAS-luciferase, luminescence, 20 h; Potency, µM (highest dose often 53.6 µM), inactives show top-dose activity, negative = inhibition, hits mostly inhibitors; 310,000 tested, 3.5% active; AID 2546, 2010;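 also: Gal4-VP16 expression switched on by copper sulfate through the metallothionein promoter; nearly all actives have a fitted effect of over 50% in size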
TDP1 cell noCPT: qHTS for Inhibitors of human tyrosyl-DNA phosphodiesterase 1 (TDP1): qHTS in cells in absence of CPT | DT40 Tdp1-/- hTDP1 cells, no CPT, ATP luminescence, 48 h | Potency, µM (titrated, usually from 46.2 µM), for the others: top-dose activity change, negative = growth inhibition, most hits filed as inhibitors | 420,000 tested, 15% active | AID 686978, 2013; also: nearly all actives have a fitted effect of over 55% in size
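Readout: luminescence from CellTiter-Glo after 30 min in the dark at RT. Cells: DT40 Tdp1-/- with stable hTDP1, 400/well. Exposure: compounds alone, ≥48 hr, 37 °C.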
DT40 TDP1 CPT: qHTS for Inhibitors of human tyrosyl-DNA phosphodiesterase 1 (TDP1): qHTS in cells in presence of CPT; 420,000 tested, 12% active; chicken DT40 Tdp1-/-;hTDP1 cells + 20 nM CPT, ATP luminescence, 48 h; Potency, µM (titrated, usually from 46.2 µM), inactives show at the highest dose activity change, negative = growth inhibition, most hits filed as inhibitors; also: nearly all actives have a fitted effect of over 55% in size
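Cell growth measured by CellTiter-Glo luminescence after a minimum 48 h, 37 C compound exposure with 20 nM CPT in Tdp1-knockout DT40 cells stably expressing hTDP1, seeded 400/well; qHTS titration format.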
Starred values were filed as active, the others as inactive; [ ] = remark or other dose. Hits are enriched below; roughly 19% of the tested compounds scored in any of these assays. Calls follow the shape of the dose curve; as a rule, active = well fitted curve in the direction sought with a large enough effect; inconclusive = small, poorly fitted or top-dose-only effect, or another doubt; inactive = no such curve, though single readings can be large; an effect the other way counts as inactive or inconclusive. % is scaled to controls: 0 for no effect and ±100 for the full control effect; potency is read from the fitted curve at half-maximal effect.

Results for CC[C@@]1(C(=O)OC)N[C@H](CN(C)C(=O)Nc2ccc(C)cc2)[C@@H]2C(=O)N(C)C(=O)[C@@H]21 ?
TDP1 inh: 0%; TDP1 cell noCPT: 8%; DT40 TDP1 CPT: 2%

How did Cc1ccc(NC(=O)CN2CCCCCC2)c(Br)c1 do in these assays?
TDP1 inh: 0%; RORg inh: 11%; VP16 counter: 22%; TDP1 cell noCPT: -26%; DT40 TDP1 CPT: -14%

How did COc1ccc(-c2cc(-c3ccccc3)n[nH]2)c(O)c1 do in these assays?
TDP1 inh: 5%; RORg inh: 4µM*; VP16 counter: -3%[10 µM]; TDP1 cell noCPT: -20%; DT40 TDP1 CPT: -10%

Results for CCc1cc(=O)oc2c3c(cc(OCC(=O)Nc4cccnc4)c12)OC(C)(C)CC3 ?
RORg inh: inconclusive; VP16 counter: -10%; TDP1 cell noCPT: 15µM*; DT40 TDP1 CPT: inconclusive

What do the screens show for `CC(C)(C)c1ccc(C(=O)Nc2ccc(Oc3cccnc3)nc2)cc1`?
TDP1 inh: 1%; RORg inh: -37%; VP16 counter: inconclusive; TDP1 cell noCPT: 13µM*; DT40 TDP1 CPT: inconclusive

Results for Cc1cccc(NC(=O)COC(=O)C(NC(=O)c2cccc(S(=O)(=O)N3CCOCC3)c2)C(C)C)c1 (centres undefined) ?
TDP1 cell noCPT: -5%; DT40 TDP1 CPT: -12%

How did CN(C(=O)CSc1nc2ccccc2c(=O)n1-c1ccc(F)cc1)C1CCS(=O)(=O)C1 (centres undefined) do in these assays?
TDP1 inh: 1%; TDP1 cell noCPT: 7%; DT40 TDP1 CPT: -14%

Results for CCN(CC)S(=O)(=O)c1cc(NC(=O)CSc2nnc(N)s2)ccc1C ?
TDP1 inh: 1%; TDP1 cell noCPT: -2%; DT40 TDP1 CPT: inconclusive

How did COc1ccc(-c2nc3cc(C(C)C)ccc3o2)cc1NC(=O)COc1ccc(C)cc1C do in these assays?
TDP1 inh: 4%; TDP1 cell noCPT: inconclusive; DT40 TDP1 CPT: 6.5µM*

Results for O=C(O)c1cc(S(=O)(=O)N2CCN(S(=O)(=O)c3ccc4ccccc4c3)CC2)ccc1Br ?
TDP1 inh: 35µM*; TDP1 cell noCPT: 15%; DT40 TDP1 CPT: -4%

How did COc1ccc(CN(C)C(=O)CNC(=O)c2ccc(C)cc2)cc1 do in these assays?
RORg inh: 15%; VP16 counter: 4%; TDP1 cell noCPT: -7%; DT40 TDP1 CPT: 1%

Results for CC1(C(=O)NS(=O)(=O)C2CC2)CCCN(C(=O)c2cccc(OC(F)(F)F)c2)C1 (centres undefined) ?
TDP1 cell noCPT: 3.7µM*; DT40 TDP1 CPT: inconclusive

What do the screens show for `N#C/C(=C(/O)c1ccc(F)cc1)c1nc2ccccc2s1`?
TDP1 inh: 1%; RORg inh: -22%; VP16 counter: inconclusive; TDP1 cell noCPT: 23µM*; DT40 TDP1 CPT: 18µM*

Results for COCCN(C(=S)Nc1ccc(OC)cc1)C1CCN(C(C)C)CC1 ?
TDP1 inh: 1%; RORg inh: -35%; VP16 counter: -7%; TDP1 cell noCPT: 1%; DT40 TDP1 CPT: 1%

How did CCOc1cc(C(=O)N/N=C/c2ccoc2)cc(OCC)c1OCC do in these assays?
TDP1 inh: -3%; RORg inh: 0%; VP16 counter: 11%; TDP1 cell noCPT: 6%; DT40 TDP1 CPT: 16%

What do the screens show for `S=C1NC2=C(CCCC2)C2(CCCCC2)N1`?
TDP1 inh: -2%; RORg inh: 2µM*; VP16 counter: 1.8µM*; TDP1 cell noCPT: inconclusive; DT40 TDP1 CPT: -23%

What do the screens show for `CC(=O)Nc1cccc(-c2ccnc3c2CC(C)(C(=O)NCc2cccc(Cl)c2)O3)c1` (centres undefined)?
TDP1 cell noCPT: 4.1µM*; DT40 TDP1 CPT: 3.7µM*

What do the screens show for `CCOC(=O)C1CCCN(C(=O)c2cc3cc(F)ccc3[nH]2)C1` (centres undefined)?
RORg inh: 28%; VP16 counter: 6%; TDP1 cell noCPT: inconclusive; DT40 TDP1 CPT: inconclusive

How did CCOc1ccc2nc(/N=C/c3c(C)[nH]n(-c4ccccc4)c3=O)sc2c1 do in these assays?
TDP1 inh: 3%; RORg inh: 42%; VP16 counter: -2%; TDP1 cell noCPT: inconclusive; DT40 TDP1 CPT: inconclusive

What do the screens show for `O=C(Nc1ccc(Nc2ccccc2)cc1)c1ccc(Cl)cc1`?
TDP1 cell noCPT: 13µM*; DT40 TDP1 CPT: 18µM*

Results for COc1ccccc1NC(=O)C1=C(C)Nc2nc(-c3cccnc3)nn2C1c1ccccn1 (centres undefined) ?
TDP1 cell noCPT: -23%; DT40 TDP1 CPT: inconclusive

What do the screens show for `COc1ccc(C(=O)c2cn(Cc3ccccc3F)c3ccc(F)cc3c2=O)cc1`?
TDP1 inh: 6%; TDP1 cell noCPT: 21µM*; DT40 TDP1 CPT: inconclusive

What do the screens show for `CC(C)COc1cccc(C(=O)Nc2ccc(S(=O)(=O)N3CCOCC3)cc2)c1`?
TDP1 inh: 9%; RORg inh: -18%; VP16 counter: -2%; TDP1 cell noCPT: inconclusive; DT40 TDP1 CPT: inconclusive

What do the screens show for `Cc1ccc(NC(=O)COc2cccc(-n3cnnn3)c2)cc1S(=O)(=O)N1CCOCC1`?
TDP1 inh: 2%; TDP1 cell noCPT: 23µM*; DT40 TDP1 CPT: inconclusive

How did O=C(c1ccc2c(c1)OCCO2)N(Cc1cccnc1)c1nc2c(Cl)cccc2s1 do in these assays?
TDP1 inh: 11%; TDP1 cell noCPT: 23µM*; DT40 TDP1 CPT: inconclusive

What do the screens show for `O=C(/C=C/c1ccc(Cl)cc1)Nn1c(-c2cccs2)nc2ccccc2c1=O`?
TDP1 inh: 2%; RORg inh: 33%; VP16 counter: -11%; TDP1 cell noCPT: inconclusive; DT40 TDP1 CPT: inconclusive

Results for CCc1ccc(-c2nc3c(=O)n(C)c(=O)nc-3n(CC)n2)cc1 ?
TDP1 inh: 2%; TDP1 cell noCPT: 2.8µM*; DT40 TDP1 CPT: 2.8µM*

Results for O=C(Cn1c(=O)oc2ccccc21)NCc1cccc(Cl)c1 ?
TDP1 inh: -2%; TDP1 cell noCPT: -20%; DT40 TDP1 CPT: inconclusive

How did CCN(Cc1ccccc1)C(=O)c1ccc(N(C)S(=O)(=O)c2ccc(C)cc2)cc1 do in these assays?
TDP1 inh: 5%; TDP1 cell noCPT: 15µM*; DT40 TDP1 CPT: 18µM*

Results for O=C(Nc1ccc(Cl)c(Cl)c1)Oc1ccc(NC(=O)c2ccco2)cc1 ?
TDP1 inh: 1%; RORg inh: 22%; VP16 counter: -2%; TDP1 cell noCPT: 26µM*; DT40 TDP1 CPT: inconclusive

Results for CCNc1nc(NCC)nc(N(C)/N=C/c2ccco2)n1 ?
RORg inh: 3.5µM*; VP16 counter: 20µM*; TDP1 cell noCPT: 5%; DT40 TDP1 CPT: 1%

How did CC(C)Oc1ccc(C(=O)NCCCNC(=O)c2cccnc2)cc1 do in these assays?
TDP1 inh: 3%[56.1 µM]; RORg inh: 12%; VP16 counter: -3%; TDP1 cell noCPT: 10%; DT40 TDP1 CPT: -2%
